According to PubChem BioAssay AID2313 (Broad Institute, 2010):
The campaign covered roughly 22,000 compounds. About 460 (2.1%) were called active. About 2% were inconclusive and are not listed.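 The calls were made as follows: active = mean inhibition across valid replicates above about 65% (limit read from the data); inconclusive = mean under the limit, yet half or more replicates past it; inactive = the rest.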 The full list was thinned out, with actives kept by preference.

Experiment: Shh-driven Gli reporter inhibition – luminescence, Shh-LIGHT2 cells, Gli-luciferase, primary screen (AID 2313);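 also: pathway switched on by Shh-conditioned medium diluted 1 in 25 in low serum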
Settings: 30 h, stronger effect = higher value
In the case of `c1ccc2c(c1)[I+]c1ccccc1-2`, the inhibition was 88.8% (active). In the case of `C=CC(C)(C)c1cc2cc3c(cc2oc1=O)O[C@H](C(C)(C)O)C3`, the inhibition was -36.2% (inactive). For `CC(C)[C@@]1(NC(=O)[C@@H]2CC3c4cccc5[nH]cc(c45)C[C@H]3N(C)C2)O[C@@]2(O)[C@@H]3CCCN3C(=O)[C@H](Cc3ccccc3)N2C1=O` (stereo not given in full), the inhibition was 21.5% (inactive). For `CC=C1CN2C3CC1C1(C(=O)OC)C2CC2(c4ccccc4N(C)C32)C1O` (stereo not given), the inhibition was 11.9% (inactive). With `O=C(c1ccccc1)C12CN3CN(CN(C3)C1)C2` the inhibition was -5.62% (inactive). For `C[C@@H]1O[C@@H](O[C@@H]2C=C3CC[C@@H]4C(C[C@@H](O)[C@]5(C)[C@@H](c6ccc(=O)oc6)CC[C@]45O)[C@@]3(C)CC2)[C@H](O)[C@H](O)[C@H]1O[C@@H]1O[C@H](CO)[C@@H](O)[C@H](O)[C@H]1O` (stereo not given in full), the inhibition was -37.6% (inactive). In the case of `CN(C)C(=O)Oc1cc(OC(=O)N(C)C)cc(C(O)CNC(C)(C)C)c1` (stereo not given), the inhibition was 33.4% (inactive). For `CC(C)Nc1nc(Cl)nc(NC(C)C)n1`, the inhibition was -55.8% (inactive). For `CCCCC/C=C\C/C=C\C/C=C\CCCCCCC(=O)NCCO`, the inhibition was -2.94% (inactive). With `CCCCC/C=C\C/C=C\C/C=C\C/C=C\CCCCCC(=O)NCCO` the inhibition was -36.6% (inactive). For `CC(C)c1c(CN(C)C(C)Cc2ccccc2)n(C)n(-c2ccccc2)c1=O` (stereo not given), the inhibition was -38.5% (inactive). For `CCCCCCCCCCCCCC(=O)O[C@@H]1[C@@H](C)[C@@]2(O)[C@@H](C=C(CO)C[C@]3(O)C(=O)C(C)=C[C@@H]23)[C@@H]2C(C)(C)[C@]12OC(C)=O`, the inhibition was 87% (active). In the case of `COc1c(C(C)C)cc2c(c1O)[C@@]1(C(=O)O)CCCC(C)(C)C1CC2` (stereo not given in full), the inhibition was -14.7% (inactive). With `C[C@H]1CCC/C=C/C2C[C@H](O)C[C@H]2[C@H](O)/C=C\C(=O)O1` (stereo not given in full) the inhibition was 107% (active). In the case of `COC(/C=C/CC/C=C/C(=O)O)C(O)C(C)C(O)/C(C)=C/C(C)C(=O)CCCC1CC(=O)NC(=O)C1` (stereo not given), the inhibition was -22.8% (inactive).
